RE007 growth inh: less growth of the S. pombe RE007 Vpr strain; S. pombe RE007 Vpr strain, BacTiter-Glo ATP luminescence, 24 h; Potency, µM (top dose mostly 92.2 µM), inactives show at the highest dose activity change, negative = less growth, most hits filed as inhibitors; 360,000 tested, 0.21% active; AID 651644; active = well fitted falling curve with a large enough effect; inconclusive = small, poorly fitted or top-dose-only effect; inactive = no such curve, though single readings can be large or run the other way; also: potency is read from the fitted curve at half-maximal effect; % is scaled to controls: 0 for no effect and ±100 for the full control effect; nearly all actives have a fitted effect of over 50% in size
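Fission yeast strain RE007, carrying one chromosomally integrated HIV-1 vpr copy, was seeded at OD 0.01 in PMG+AL medium with 23 nL pinned compound. After 24 h at 30 °C and 99% humidity, viability was read by BacTiter-Glo luminescence.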
FBPA Giardia inh: blocks Giardia fructose-bisphosphate aldolase activity; A8B2U2; purified Giardia FBPA; 290,000 tested, 0.71% active; Potency, µM (highest dose often 59.6 µM), without a hit: at the top dose activity, negative = inhibition, usual class: inhibitors; AID 2451; also: potency is read from the fitted curve at half-maximal effect; % is scaled to controls: 0 for no effect and ±100 for the full control effect; nearly all actives have a fitted effect of over 55% in size
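Giardia FBPA (40 nM reagent) was preincubated 10 min at RT with compound (up to 57.5 uM final), then substrate plus GAPDH/TPI/NAD/arsenate coupling system with diaphorase/resazurin was added; resorufin fluorescence (525/598 nm) was read after 20 min.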
Tb PYK inh: inhibitors of Trypanosoma brucei pyruvate kinase | TbPYK enzyme, Kinase-Glo Plus ATP luminescence, 45 min | Potency, µM (series often up to 76.8 µM), without a hit: at the top dose activity, negative = inhibition, most hits filed as inhibitors | 410,000 tested, 0.12% active | AID 624173; also: potency is read from the fitted curve at half-maximal effect; % is scaled to controls: 0 for no effect and ±100 for the full control effect; nearly all actives have a fitted effect of over 50% in size
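Assay buffer: 50 mM TEA pH 7.2, 100 mM KCl, 10 mM MgCl2, 0.05% BSA, 0.01% Tween-20. Pyruvate kinase from T. brucei plus substrate met compound, then ADP (130 uM final). Luminescence was read post 45 min RT.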
Shiga toxin inh: Shiga toxin inhibition; Vero cells, Shiga toxin protein synthesis inhibition reporter; inhibition, % at 38.7 µM; 290,000 tested, 9.2% active; in the data active = inhibition mostly above about 28%, no sharp cut-off; inactive = mostly below about 43%; also: 0% is about no effect
CHX counter: counter-screen for Shiga toxin inhibitors: cycloheximide protein synthesis inhibition | 300,000 tested, 12% active | max response, % | cell reporter, cycloheximide protein synthesis inhibition counterscreen; in the data active = max response mostly above about 13%, no sharp cut-off; inactive = mostly below about 14%; also: read at 38.3 µM for the half of the compounds with a filed dose; 0% is about no effect
LmPK inh: LmPK (Leishmania mexicana) enzyme inhibition | Q27686 | purified LmPK, Kinase-Glo ATP luminescence, 1 h | AID 1721 | Potency, µM (top dose mostly 57.5 µM), without a hit: at the highest dose activity change, negative = inhibition, hits mostly inhibitors | 290,000 tested, 0.37% active; also: potency is read from the fitted curve at half-maximal effect; % is scaled to controls: 0 for no effect and ±100 for the full control effect
Target sequence (Q27686 whole entry, looked up): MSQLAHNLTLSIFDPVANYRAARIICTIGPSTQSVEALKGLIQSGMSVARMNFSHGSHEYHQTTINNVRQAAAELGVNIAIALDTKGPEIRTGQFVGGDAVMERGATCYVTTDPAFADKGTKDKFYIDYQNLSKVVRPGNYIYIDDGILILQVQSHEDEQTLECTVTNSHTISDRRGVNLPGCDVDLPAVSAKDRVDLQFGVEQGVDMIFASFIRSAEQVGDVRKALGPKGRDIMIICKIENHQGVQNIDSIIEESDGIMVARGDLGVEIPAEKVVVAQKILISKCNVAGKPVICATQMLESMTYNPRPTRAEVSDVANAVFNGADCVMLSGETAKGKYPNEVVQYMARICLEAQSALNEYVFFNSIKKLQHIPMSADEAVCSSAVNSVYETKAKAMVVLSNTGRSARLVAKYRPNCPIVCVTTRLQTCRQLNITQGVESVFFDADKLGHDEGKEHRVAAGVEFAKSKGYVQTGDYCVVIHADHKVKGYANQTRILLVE
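Screened at intermediate enzyme activity to detect both inhibitors and activators: LmPK at 0.1 nM, with a 0.5 nM enzyme column as activation reference. PEP 0.5 mM, ADP 0.1 mM; ATP detected by luminescence after 1 h.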
Active calls of the source: *; ? = inconclusive; · = no result given; + = active, no number; [ ] = remark or other dose. The sample as a whole holds a higher share of hits than the screen did. Unless noted, calls follow the shape of the dose curve; as a rule, active = well fitted curve in the direction sought with a large enough effect; inconclusive = small, poorly fitted or top-dose-only effect, or another doubt; inactive = no such curve, though single readings can be large; an effect the other way counts as inactive or inconclusive.

SMILES | RE007 growth inh | FBPA Giardia inh | Tb PYK inh | Shiga toxin inh | CHX counter | LmPK inh
O=C(OCc1nc2ccccc2s1)c1cccc(S(=O)(=O)N2CCOCC2)c1 | -19% | 1% | 5% | 108* | 37* | -5%
COc1cccc(Nc2nc(-c3cccnc3)cs2)c1 | 1% | 8% | 1% | 57* | 53* | -1%
COc1cc(CCC(=O)OCC(=O)Nc2ccc(C)cc2Cl)cc(OC)c1OC | -9% | 10% | -10% | 8 | 16 | 9%
CC(C)c1cc(CNC(=O)CCc2nnc(CCCc3ccccc3)o2)on1 | 3% | 2% | -1% | 58* | 30* | 5%
CCOc1ccccc1NC(=O)Cc1csc(COc2cccc(C)c2)n1 | · | · | -2% | · | · | ·
CC1CCCCN1c1cc2c(cc1F)c(=O)c(S(=O)(=O)c1ccccc1)cn2Cc1ccccc1 (configuration not stated) | · | · | 2% | · | · | ·
CN[C@@H](C)C(=O)NC[C@H]1O[C@@H](n2cnc3c(N)ncnc32)[C@H](O)[C@@H]1O | 10% | · | 1% | · | · | ·
CCN(CC)CCCOc1ccc(C)cc1Br | -12% | -18% | 13% | 9 | 6 | 2%
Cc1nc(C)c(-c2ccc(SCc3ccccc3F)nn2)s1 | 26% | 2% | -1% | 119* | 33* | 6%
O=C(CSc1nnc(C2CCCCC2)o1)N1CCCCC1 | 19% | 8% | -6% | 81* | 31* | -3%
O=c1c2oc3ccccc3c2n(Cc2cccc(C(F)(F)F)c2)c(=O)n1Cc1ccc2c(c1)OCO2 | · | · | 7% | · | · | ·
Cc1ccn2c(C(=O)c3ccc(Cl)cc3)cnc2c1 | -12% | 0% | -3% | 91* | 51* | -13%
CCc1nc(-c2cc3ccc(C)cc3[nH]c2=O)no1 | -14% | -6% | -17% | 34 | 17* | 8%
N[C@@H](CC(=O)O)C(=O)O | · | -4% | · | · | · | ·
CSc1ccc(CNc2ccc(C)cc2)cc1 | -23% | -2% | 0% | 80* | 36* | -11%
COc1ccc(CNc2nc(-c3ccccc3)nn2C(=O)c2ccc([N+](=O)[O-])cc2)cc1 | 17% | -1% | -3% | 75* | 32* | 2%
CC(C)(C)C(=O)Nc1nnc(CCc2ccccc2)s1 | 12% | 16% | -9% | 81* | 50* | 0%
O=C(NN=C1CCCC1)c1ccn[nH]1 | -9% | 0% | -21% | 104* | 56* | -1%
Cc1ccc(CSCC(=O)Nc2ccccc2C(=O)O)cc1 | 1% | -12% | -3% | 47* | 36* | -3%
COc1ccc(C(=O)N/N=C(\c2ccccc2)c2ccccn2)cc1 | · | -14% | -4% | 53* | 16 | 1%
Clc1ccccc1-c1ccc(/C=N/Nc2nncc(-c3ccccc3)n2)o1 | 3% | -4% | 5% | 26 | 8 | 0%
Cc1cc(C)nc(Nc2ccc(O)cc2)n1 | -6% | ? | -2% | 41 | 24* | -7%
COC(=O)N1C(=O)[C@@](c2ccccc2)(C2CCCCC2)N1C(=O)OC | 5% | -13% | 1% | 13 | 11* | -8%
Cc1cc(C)c2c(CC(=O)Nc3cc(C(F)(F)F)ccc3Cl)coc2c1 | · | · | 2% | · | · | ·
Cc1ccc(N)cc1N | -4% | · | -5% | · | · | ·
SMILES | RE007 growth inh | FBPA Giardia inh | Tb PYK inh | Shiga toxin inh | CHX counter | LmPK inh
COc1ccc(C(=O)Nc2nnc(SCc3cc(=O)n4cc(Cl)ccc4n3)s2)cc1 | · | · | -7% | · | · | ·
CC(C)(C)NC(=O)NC(=O)CSc1nnc(COc2ccccc2Cl)o1 | 24% | -3% | -5% | 40 | 15* | -2%
CCN(CC)CCN1C(=O)C(=O)/C(=C(/O)c2c(C)[nH]c(C(=O)OC)c2C)C1c1cccs1 (configuration not stated) | 0% | -4% | -14% | 24 | 23* | 2%
CCOC(=O)CC(NC(=O)Cn1nnc(-c2ccc(C(F)(F)F)cc2)n1)c1ccccc1Cl (configuration not stated) | · | · | 4% | · | · | ·
O=C(NC12CC3CC(CC(C3)C1)C2)c1ccc([N+](=O)[O-])cc1 | 4% | -6% | 3% | 2 | 2 | -6%
Cc1ccc(C(=O)N2CCN(c3ncnc4c(-c5ccccc5)nsc34)CC2)cc1 | · | 7% | · | 18 | 12 | 0%
Cc1c(CNCc2ccc(OC(C)C)cc2)c(C(=O)O)c(C)n1Cc1ccc(Cl)cc1 | · | · | -23% | · | · | ·
COc1cc(/C=N/NC(=O)c2ccccn2)cc2c1OCO2 | -19% | -3% | -2% | 107* | 57* | -19%
COc1ccc2c(=O)c(C(=O)NCc3ccccc3)c[nH]c2c1 | 5% | 5% | 0% | 15 | 7 | 2%
COc1ccc(N2CCN(S(=O)(=O)CCNC(=O)Cc3ccc(OC)c(OC)c3)CC2)cc1 | · | · | 1% | · | · | ·
O=C(c1nnsc1S(=O)(=O)c1ccc(Cl)cc1)N1CCOCC1 | -12% | 2% | 2% | 45* | 28* | 11%
Cc1nc2c(ccc3nc(NC(=O)c4ccc5c(c4)OCCO5)sc32)s1 | -8% | -10% | -18% | 43 | 45* | -5%
CCOc1ccc(CCNC(=O)CCCn2nc(C)c3sc4ccccc4c3c2=O)cc1OCC | · | · | 2% | · | · | ·
CC1CCN(C(=O)CSc2nnc(-c3cccs3)o2)CC1 | -6% | 18% | 0% | 63* | 45* | 0%
COc1cc2c(cc1NC(=O)COC(=O)[C@@H](NS(=O)(=O)c1cccc(Cl)c1)C(C)C)oc1ccccc12 | · | 0% | 0% | 23 | 13* | 6%
FC(F)(F)c1cccc(NC(=S)NCc2ccc(Cl)cc2)c1 | 16% | -5% | 4% | 11 | -2 | 1%
CC(=O)Nc1nc2cc3c(cc2s1)OCO3 | -11% | 1% | -9% | 96* | 31* | -15%
N#C/C(C(=O)c1ccccc1)=C1/SC=C(N)N1c1ccccc1 | · | ? | · | 122* | 39* | -7%
CNC(C)C#Cc1ccc2sc3cccc(OC)c3c(=O)c2c1 (configuration not stated) | ? | 3% | 5% | 19* | 12* | -5%
CC1CCn2c(nc3cc(C(=O)NCc4ccccc4)ccc32)C1 (configuration not stated) | · | · | 0% | · | · | ·
COc1cccc(C(=O)COC(=O)c2ccc(NC(=O)c3ccccc3)cc2)c1 | -7% | · | -1% | · | · | ·
CCCn1cnc2c(sc3nc4c(cc32)CSC(C)(C)C4)c1=O | 5% | -5% | 1% | 37* | 25* | 1%
CCC1(Cc2ccc(N)cc2)CCC(=O)NC1=O (configuration not stated) | · | · | 0%[157 µM] | · | · | ·
